CYP2C19 activ: increases human CYP2C19 enzyme activity | P33261 | recombinant CYP2C19, luciferin-H EGE luminescence; active compounds read high; 0 = fully inhibited enzyme, 1 = untreated enzyme | activation factor at 5 µM | 96,000 tested, under 10 active | AID 1025;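 active = activation factor of at least 2 at 5 µM in the primary screen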
Target sequence (P33261 whole entry, looked up): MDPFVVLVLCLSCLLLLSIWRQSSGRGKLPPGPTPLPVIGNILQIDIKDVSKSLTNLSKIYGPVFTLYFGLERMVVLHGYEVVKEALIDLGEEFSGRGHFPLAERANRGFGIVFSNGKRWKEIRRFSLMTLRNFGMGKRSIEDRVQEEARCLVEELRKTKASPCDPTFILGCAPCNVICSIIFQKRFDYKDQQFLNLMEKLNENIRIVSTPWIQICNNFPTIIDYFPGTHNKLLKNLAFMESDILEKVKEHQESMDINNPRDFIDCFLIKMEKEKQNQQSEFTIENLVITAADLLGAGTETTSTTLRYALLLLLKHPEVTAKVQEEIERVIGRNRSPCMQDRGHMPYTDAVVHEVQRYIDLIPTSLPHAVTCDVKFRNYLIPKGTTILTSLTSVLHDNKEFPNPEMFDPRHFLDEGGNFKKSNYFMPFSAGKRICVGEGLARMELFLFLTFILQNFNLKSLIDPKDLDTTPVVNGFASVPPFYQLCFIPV
CYP2C19 inhib: blocks human cytochrome P450 2C19. P33261. CYP2C19 Supersomes, luciferin-H EGE luminescence, 30 min. inhibition, % at 5 µM. hit rate 21% among 96,000;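 active = CYP2C19 inhibition above a set limit at 5 µM in the primary screen, cut at about 50% in these data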
CYP2C9 inhib: human CYP2C9 inhibition | AID 777 | hit rate 20% among 96,000 | P11712 | inhibition, % at 5 µM | CYP2C9 Supersomes, luciferin-H conversion, luminescence;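 active = blocking of liver enzyme CYP2C9 beyond about 50% at 5 µM, limit read from the data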
CYP2C9 act: activators of human CYP2C9; P11712; recombinant CYP2C9, luciferin-H conversion, luminescence; active compounds read high; factor 1 = untreated enzyme, 0 = blocked; activation factor at 5 µM; hit rate 1.4% among 96,000;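 active = activation factor of 2 or more for CYP2C9 at a 5 µM dose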
sEH activator: soluble epoxide hydrolase (human) activation; P34913; purified human sEH enzymatic activity, activator screen; activation, % at 2 µM; hit rate 0.04% among 91,000; AID 717; in the data active = activation above about 37%
sEH inh: blocks human soluble epoxide hydrolase activity | AID 707 | P34913 | hit rate 0.34% among 91,000 | inhibition, % at 2 µM | recombinant human sEH enzymatic activity assay; in the data active = inhibition above about 80%
Hits are given with their value; . = inactive; / = no result shown. A selection: hits, their analogues and other compounds. The true share with any hit is near 27%.

SMILES	CYP2C19 activ	CYP2C19 inhib	CYP2C9 inhib	CYP2C9 act	sEH activator	sEH inh
COc1ccc(/C=N/NC(=O)CC(=O)NCc2cccnc2)cc1	.	.	.	.	.	.
COc1ccc(N(C)S(=O)(=O)c2ccc3c(c2)CCC(=O)N3)cc1	.	.	.	.	.	.
CCOC(=O)N1CCN(S(=O)(=O)c2ccc(OC)c(Cl)c2)CC1	.	98	.	.	.	.
Cn1cnnc1SC(C(=O)Nc1cccc(C(F)(F)F)c1)c1ccccc1 (stereo unspecified)	.	70.6	73.3	.	.	.
CC(C)OC(=O)/C(=C\C=C\c1ccccc1)NC(=O)c1ccccc1	.	.	.	.	.	.
COc1ccc(S(=O)(=O)Nc2cc(C)c(O)cc2C(C)C)cc1	.	99	.	2.4	.	.
CC(=O)c1c(C)[nH]c(C(=O)OCCCCN2C(=O)c3ccccc3C2=O)c1C	.	.	70.3	.	.	.
O=C(Nc1ccccc1N1CCN(C(=O)c2ccc(Cl)cc2)CC1)c1ccc2c(c1)OCO2	.	90	84	.	.	.
Cc1cc(=O)oc2cc(OCC3CC(c4ccccc4)=NO3)ccc12 (stereo unspecified)	.	.	51	.	.	.
C=CCCC(=O)Nc1nc(C)c(-c2csc(Nc3cc(OC)ccc3OC)n2)s1	.	.	52	.	.	.
CN(C)c1cccc(C(=O)OCc2cc(=O)oc3cc(O)ccc23)c1	.	57	79	.	.	.
CCN(CC)c1ccc(C2C(C(=O)OC)=C(C)NC(C)=C2C(=O)OC)cc1	.	.	.	.	/	/
Cc1ccc(Oc2ccccc2)c(NC=O)c1	.	.	.	.	.	.
CCCC(C)C(=O)Nc1nc(C)c(-c2csc(Nc3cc(OC)ccc3OC)n2)s1 (stereo unspecified)	.	.	53.4	.	.	.
CCN(Cc1ccccc1)C(=O)c1ccccc1C	.	56	.	.	.	.
CC(C)(C)c1ccc(S(=O)(=O)N2CC(=O)Nc3ccccc32)cc1	.	82	.	.	.	.
Cc1cc(C(=O)OCC(=O)NC(C)C)c(C)o1	.	.	.	.	.	.
COc1ccc(NC(=O)Nc2nnc(-c3ccccc3SCc3ccccc3)s2)cc1	.	.	.	.	.	.
O=C1CC(c2ccc3c(c2)OCO3)c2cc3c(cc2N1)OCO3 (stereo unspecified)	.	64	60	.	.	.
COc1cccc(N2CCN(Cc3ccsc3)CC2)c1	.	90.7	50.4	.	.	.
COC(=O)C1=C(C)NC(=O)C1(NC(=O)c1cccnc1)C(F)(F)F (stereo unspecified)	/	/	/	/	.	.
COc1ccc(Cl)cc1NC(=O)c1ocnc1C	.	.	.	2.6	.	.
CC(c1nc2ccccc2c(=O)[nH]1)N1CCN(C)CC1 (stereo unspecified)	.	.	.	.	.	.
CC(=O)c1ccc(NC(=O)CSC(C)C)cc1	.	.	.	.	.	.
COc1ccc(Cl)cc1C(=O)N1CCN=C1SC	.	.	.	.	/	/
SMILES	CYP2C19 activ	CYP2C19 inhib	CYP2C9 inhib	CYP2C9 act	sEH activator	sEH inh
Cc1ccc(S(=O)(=O)N(C)Cc2cc3ccccc3[nH]c2=O)cc1	.	.	.	.	.	.
CCc1nnc(NC(=O)NC(C)(C)C)s1	.	.	.	.	.	.
O=c1[nH]c(CSc2nnc(-c3ccncc3)n2Cc2ccco2)nc2ccccc12	.	.	56	.	/	/
Cc1cc(N2CCCC2)ccc1/C=N/n1cnnc1	.	99.0	86.1	.	.	.
CCNc1nc(Oc2ccccc2)nc(OC(C)C(=O)OCC)n1 (stereo unspecified)	/	/	/	/	.	.
CC1CCc2nn(CC(=O)N3CCN(C(=O)c4ccco4)CC3)cc2C1 (stereo unspecified)	/	/	/	/	.	.
COc1ccccc1N(CC(=O)NCc1ccccc1)C(=O)CCC(=O)Nc1ccccn1	/	/	/	/	.	.
CNc1oc(Cc2ccccc2)nc1S(=O)(=O)c1ccc(Cl)cc1	.	.	.	.	.	.
CCNS(=O)(=O)c1ccc(NS(C)(=O)=O)cc1	.	.	.	.	.	.
Cn1ccnc1SCC(=O)Nc1ccc2ccccc2c1	.	93.2	.	.	.	.
COc1ccc2cc(C(c3nnnn3C3CCCC3)N3CCc4ccccc4C3)c(=O)[nH]c2c1 (stereo unspecified)	.	.	.	.	.	.
O=C(CNCC1CCCO1)N1CCCc2ccccc21 (stereo unspecified)	.	.	.	.	/	/
CCOC(=O)c1c(C)[nH]c(C(=O)COC(=O)CCC2CCCC2)c1C	.	.	82	.	.	.
O=C(CCN1c2ccccc2Sc2ccccc21)OCc1nnc(-c2ccccc2)o1	.	95.7	95.1	.	/	/
CC(=O)c1ccc(N2CCN(c3ccc(S(=O)(=O)N4CCN(C)CC4)cn3)CC2)cc1	.	.	.	.	.	.
CC(C)(C)c1ccc(C(=O)NNc2cc(N3CCCCC3)nc(N3CCCCC3)n2)cc1	.	.	61	.	.	.
CCC(C)SCc1nc2ccccc2[nH]1 (stereo unspecified)	.	93	.	.	/	/
COC(=O)CSc1nnnn1-c1cccc2ccccc12	.	.	.	3.2	.	.
CCOC(=O)C1C(=O)Nc2nc3ccccc3n2C1C(C)C (stereo unspecified)	.	.	.	.	.	.
C/C(N)=C(/C#N)C(=O)CSc1nc2ccccc2[nH]1	.	71	.	.	.	.
CCN(CC)S(=O)(=O)c1cccc(S(=O)(=O)c2cccc(S(=O)(=O)N(CC)CC)c2)c1	.	91.3	70.5	.	.	.
CCn1c(N2CCN(CC(=O)c3c[nH]c4ccccc34)CC2)nc2c1c(=O)[nH]c(=O)n2C	.	.	54	.	.	.
CCOc1cc(C)c(Cl)cc1S(=O)(=O)N(CC)CC	.	52.6	.	2	.	.
COc1ccc(F)cc1CN1CCN(C(=O)CCC(=O)Nc2nnc(C(C)C)s2)CC1	.	.	.	.	/	/
O=C(NC1CCCCCC1)C1CCN(C(=O)Cc2ccccc2)CC1	.	.	.	.	.	.
SMILES	CYP2C19 activ	CYP2C19 inhib	CYP2C9 inhib	CYP2C9 act	sEH activator	sEH inh
O=C(NCc1ccco1)C1CCCN1S(=O)(=O)c1ccc2ccccc2c1 (stereo unspecified)	.	88	.	.	.	.
COc1ccc(N2CCN(S(=O)(=O)c3cccc(C(F)(F)F)c3)CC2)cc1	.	61	.	.	.	.
O=C1NC(c2ccccc2)=C(c2nc3ccccc3s2)C(c2ccc(O)cc2)N1 (stereo unspecified)	.	.	.	.	.	.
Cc1nc(-c2ccc(NS(C)(=O)=O)cc2)cs1	.	.	.	.	.	.
CSc1nnc(-c2cccs2)n1-c1ccccc1	.	.	.	.	.	.
Cc1ccc(C(=O)CSc2nnc(CNc3nc(-c4ccccc4)cs3)n2C)cc1	.	.	.	.	.	.
COc1ccccc1N1CCN(C(c2cccs2)C(C)NC(=O)c2cccs2)CC1 (stereo unspecified)	/	/	/	/	.	.
CCOc1ccc(OCCN2C(=O)NC(Cc3c[nH]c4ccccc34)C2=O)cc1 (stereo unspecified)	.	68	80	.	.	.
